# Measured values taken from PubChem BioAssay (NCATS).
# Results filed as inconclusive are left out. Values without a mark were called inactive. Calls come from the whole dose curve; as a rule, active = well fitted curve in the direction sought with a large enough effect; inconclusive = small, poorly fitted or top-dose-only effect, or another doubt; inactive = no such curve, though single readings can be large; an effect the other way counts as inactive or inconclusive.
# Test: Cell Viability - N2a (AID 540);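 note: cells exposed to compound for 40 h at 37 °C; plate controls were DMSO alone for no effect and tamoxifen control for full effect; nearly all actives have a fitted effect of over 45% in size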
# Details: N2a mouse neuroblastoma cell viability; activity change, negative = cytotoxicity: at 92.2 µM (top of the series)
# Procedure, shortened: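 Cytotoxicity was scored as loss of cellular ATP in N2a cells, a mouse neuroblastoma line. Compounds are applied in a qHTS concentration series for 40 hr at 37 °C.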
row,SMILES,"activity change, negative = cytotoxicity"
1,Cc1cc(C)c(N)cc1C,-1.04%
2,Cc1cccc2ccccc12,-4.08%
3,C=C(C)C(=O)OCC(C)C,1.04%
4,O=Cc1ccc(C(=O)O)cc1,-12.7%
5,CCOc1cc(OCC)c(C(C)=O)cc1OCC,-7.23%
6,CCCCC(CC)CNCC(CC)CCCC (configuration not stated),-7.79%
7,C=CCOC(=O)COCCC(C)C,-4.01%
8,ICCc1ccccc1,0.359%
9,Cc1ccccc1C(N)=O,-9.85%
10,CNC(=O)c1ccccc1,-4.58%
11,ClCCl,-5.52%
12,CCOc1ccc(NC(C)=O)cc1N,-12.5%
13,Nc1ccc(F)cc1F,-8.92%
14,CC(=O)c1ccc([N+](=O)[O-])cc1,0.428%
15,CCCCN(CCO)CCCC,-15.2%
16,BrC(Br)C(Br)Br,7.56%
17,Nc1nc(CC(=O)O)cs1,6.3%
18,O=[N+]([O-])c1cc(C(F)(F)F)ccc1Cl,4.62%
19,Cc1ccc(C(C)(C)C)cc1,-7.24%
20,CC(C)=CCl,1.02%

row,SMILES,"activity change, negative = cytotoxicity"
1,O=Cc1ccc(Cl)cc1,-2.43%
2,NC(=O)c1cccc([N+](=O)[O-])c1,-1.6%
3,C=CCn1c(=O)n(CC=C)c(=O)n(CC=C)c1=O,0.0467%
4,Cc1cc(C)cc([N+](=O)[O-])c1,-7.51%
5,CC(=O)OC(C)C,3.96%
6,CCC(=O)/C=C/C1C(C)=CCCC1(C)C (configuration not stated),-6.46%
7,CC(=O)CCc1ccccc1,-2.11%
8,CCCCOCCOCCOCCCC,3.3%
9,Cc1cc(C(=O)O)ccc1[N+](=O)[O-],4.23%
10,Cc1cccc(C)c1O,-7.98%
11,O=c1[nH][nH]c(=O)c2cc([N+](=O)[O-])ccc12,11.9%
12,CC(C)CCOC(=O)/C=C/c1ccccc1,1.5%
13,NC(=O)CCCCC(N)=O,-5.03%
14,ON=C1CCCCC1,0.317%
15,CC(=O)Nc1ccccc1C,2.99%
16,COC(=O)CS,-8.95%
17,Cc1ccc2cccnc2c1,-6.28%
18,Cc1cccc([N+](=O)[O-])c1C(=O)O,11.2%
19,CCOc1cccc(N)c1,4.96%

# Test: Cell Viability - NIH 3T3 (AID 541);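 note: cells exposed to compound for 40 hours; plate controls were DMSO alone for no effect and tamoxifen positive control for full effect; nearly all actives have a fitted effect of over 25% in size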
# Details: NIH 3T3 cell viability, qHTS; activity change, negative = cytotoxicity: at 92.2 µM (top of the series)
# Procedure, shortened: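 Cells seeded at 1000/well, rested 5 hr at 37 °C, then dosed and incubated 40 hr at 37 °C. CellTiter-Glo added, 20 min room temperature, luminescence read. AC50 by Hill fit.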
row,SMILES,"activity change, negative = cytotoxicity"
1,Cc1cc(C)c(N)cc1C,0.876%
2,Cc1cccc2ccccc12,-2.3%
3,C=C(C)C(=O)OCC(C)C,20.4%
4,O=Cc1ccc(C(=O)O)cc1,-20.2%
5,CCOc1cc(OCC)c(C(C)=O)cc1OCC,-27%
6,CCCCC(CC)CNCC(CC)CCCC (configuration not stated),-2.64%
7,C=CCOC(=O)COCCC(C)C,-20.7%
8,ICCc1ccccc1,-9.95%
9,Cc1ccccc1C(N)=O,-13.8%
10,CNC(=O)c1ccccc1,-22.8%
11,ClCCl,3.48%
12,CCOc1ccc(NC(C)=O)cc1N,-10.2%
13,Nc1ccc(F)cc1F,-14.7%
14,CC(=O)c1ccc([N+](=O)[O-])cc1,0.475%
15,CCCCN(CCO)CCCC,-20.1%
16,BrC(Br)C(Br)Br,9.47%
17,Nc1nc(CC(=O)O)cs1,-10.1%
18,O=[N+]([O-])c1cc(C(F)(F)F)ccc1Cl,4.8%
19,Cc1ccc(C(C)(C)C)cc1,-22.3%
20,CC(C)=CCl,4.89%

row,SMILES,"activity change, negative = cytotoxicity"
1,O=Cc1ccc(Cl)cc1,-7.16%
2,NC(=O)c1cccc([N+](=O)[O-])c1,-6.21%
3,C=CCn1c(=O)n(CC=C)c(=O)n(CC=C)c1=O,-18.6%
4,Cc1cc(C)cc([N+](=O)[O-])c1,-12.4%
5,CC(=O)OC(C)C,-3.64%
6,CCC(=O)/C=C/C1C(C)=CCCC1(C)C (configuration not stated),-22.8%
7,CC(=O)CCc1ccccc1,-13.3%
8,CCCCOCCOCCOCCCC,-3.18%
9,Cc1cc(C(=O)O)ccc1[N+](=O)[O-],-1.62%
10,Cc1cccc(C)c1O,-12.8%
11,O=c1[nH][nH]c(=O)c2cc([N+](=O)[O-])ccc12,-9.89%
12,CC(C)CCOC(=O)/C=C/c1ccccc1,10.7%
13,NC(=O)CCCCC(N)=O,-9.78%
14,ON=C1CCCCC1,-2.05%
15,CC(=O)Nc1ccccc1C,-0.0181%
16,COC(=O)CS,-13.3%
17,Cc1ccc2cccnc2c1,-10.4%
18,Cc1cccc([N+](=O)[O-])c1C(=O)O,-0.496%
19,CCOc1cccc(N)c1,-10.3%

# Test: Cell Viability - HUV-EC-C (AID 542);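 note: cells exposed to compound for 40 hours; % is set by controls: 0 for no effect and ±100 for the full control effect; nearly all actives have a fitted effect of over 35% in size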
# Details: HUV-EC-C endothelial cell viability, qHTS; series mostly up to 92.2 µM; activity change, negative = cytotoxicity: at the top concentration
# Procedure, shortened: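 Cells were seeded at 1000 per well and incubated 5 hr at 37 °C before compound addition. After 40 hr at 37 °C, CellTiter-Glo reagent was added for 20 min and luminescence read. AC50 values came from Hill-equation modelling.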
row,SMILES,"activity change, negative = cytotoxicity"
1,Cc1cc(C)c(N)cc1C,4.86%
2,Cc1cccc2ccccc12,-0.0928%
3,C=C(C)C(=O)OCC(C)C,8.86%
4,O=Cc1ccc(C(=O)O)cc1,-6.63%
5,CCOc1cc(OCC)c(C(C)=O)cc1OCC,-5.3%
6,CCCCC(CC)CNCC(CC)CCCC (configuration not stated),-6.85%
7,C=CCOC(=O)COCCC(C)C,-2.93%
8,ICCc1ccccc1,-1.18%
9,Cc1ccccc1C(N)=O,-12.5%
10,CNC(=O)c1ccccc1,-6.88%
11,ClCCl,13.4%
12,CCOc1ccc(NC(C)=O)cc1N,-8.63%
13,Nc1ccc(F)cc1F,-16.7%
14,CC(=O)c1ccc([N+](=O)[O-])cc1,-3.43%
15,CCCCN(CCO)CCCC,0.744%
16,BrC(Br)C(Br)Br,1.46%
17,Nc1nc(CC(=O)O)cs1,4.44%
18,O=[N+]([O-])c1cc(C(F)(F)F)ccc1Cl,17.7%
19,Cc1ccc(C(C)(C)C)cc1,1.61%
20,CC(C)=CCl,19.4%

row,SMILES,"activity change, negative = cytotoxicity"
1,O=Cc1ccc(Cl)cc1,-10.6%
2,NC(=O)c1cccc([N+](=O)[O-])c1,0.712%
3,C=CCn1c(=O)n(CC=C)c(=O)n(CC=C)c1=O,-2.25%
4,Cc1cc(C)cc([N+](=O)[O-])c1,3.9%
5,CC(=O)OC(C)C,6.98%
6,CCC(=O)/C=C/C1C(C)=CCCC1(C)C (configuration not stated),-3.43%
7,CC(=O)CCc1ccccc1,11.6%
8,CCCCOCCOCCOCCCC,6.74%
9,Cc1cc(C(=O)O)ccc1[N+](=O)[O-],20%
10,Cc1cccc(C)c1O,2.22%
11,O=c1[nH][nH]c(=O)c2cc([N+](=O)[O-])ccc12,15.9%
12,CC(C)CCOC(=O)/C=C/c1ccccc1,8.31%
13,NC(=O)CCCCC(N)=O,18.3%
14,ON=C1CCCCC1,5.15%
15,CC(=O)Nc1ccccc1C,1.75%
16,COC(=O)CS,-16.6%
17,Cc1ccc2cccnc2c1,-11.3%
18,Cc1cccc([N+](=O)[O-])c1C(=O)O,5.62%
19,CCOc1cccc(N)c1,-3.49%
